The values that follow come from PubChem BioAssay.

A number with no mark means an inactive call. No rule for the calls is given here. Numbered stars: 1 amine (or outer) side, 2 acyl side, 3 side chain; on linkers, the order of the positions; unused ones are H or OH. Bridge positions count the residues as written; N and C are the ends. Square brackets hold non-standard residues; d marks the D form. Peptide text beside a SMILES is read from it. * marks the point of attachment. ξ: configuration not given here. ΔAla(Z-3-ureido) = NC(=O)N/C=C(\N)C(=O)O; X2 = NC1=NC(O)CC(C(N[*:1])C(=O)[*:2])N1; ξβ3hOrn = NCCCC(N)CC(=O)*; Dap = NC[CH](N)C(=O)O

The nature of this assay: hESC survival regulators, cell-based (AID 493140).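 Also: cells exposed to compounds for four days before counting.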 As to conditions: human embryonic stem cell survival screen; stronger effect = higher value.
For `CCCCC[C@H](O)/C=C/[C@H]1OC(O)C[C@H](O)[C@@H]1C/C=C\CC(=O)O` (stereo not given in full), the survival was 117.
In the case of `CC1O[C@@H](OC2/C=C/C=C/C=C/C=C/C[C@@H](C)OC(=O)/C=C/[C@H]3O[C@@H]3C[C@H](O)C[C@]3(O)C[C@H](O)[C@@H](C(=O)O)[C@H](C2)O3)C(O)C(N)[C@@H]1O` (stereo not given in full), the survival was 28.2.
On to `CCNC1CC(N)C(OC2OC(CN)=CCC2N)C(O)C1OC1OCC(C)(O)C(NC)C1O` (stereo not given), for which the survival is 17.9.
The result for `CCCCCCCCCCCCC/C=C/[C@@H](O)[C@H](COP(=O)([O-])OCC[N+](C)(C)C)NC(=O)CCCCCCCCCCCCCCCCC` reads 81.8; that for `CC(C)NCC1CCc2cc(CO)c([N+](=O)[O-])cc2N1` (stereo not given), 28.3.
In the case of `NC(=O)c1ncn([C@@H]2O[C@H](CO)[C@H](O)C2O)n1` (stereo not given in full), the survival was 1.33.
`CN(C)CCCO[C@H]1[C@@H](C(O)CO)OC2OC(C)(C)O[C@H]21` (stereo not given in full): the survival is 7.5.
For the molecule `CCO[C@@H]1O[C@H](C(COCc2ccccc2)OCc2ccccc2)[C@@H](OCc2ccccc2)C1O` (stereo not given in full), the survival was 10.8.
In the case of `Nc1ncc2[nH]cnc2n1`, the survival was 108.
As for `CCCCC/C=C\C[C@@H](O)/C=C/C=C\CCC(=O)O`, the survival is 67.7.
With `C[C@@]1(OC(=O)/C=C\c2ccccc2)C[C@H](O)[C@@]2(O)C=CO[C@H](OC3OC(CO)C(O)C(O)C3O)C12` (stereo not given in full), the survival is 6.83.
As for `CN(N=O)C(=O)NC1[C@@H](O)OC(CO)[C@@H](O)[C@H]1O` (stereo not given in full), the survival is 8.42.
Consider `CCCCCC[C@@H](O)C/C=C\CCCCCCCC(=O)O`, for which the survival was 85.1.
With `O=C(O)CCCC/C=C\C[C@@H](O)/C=C/C=C/C=C\[C@@H](O)CCCC(=O)O`, the survival was 96.1.
Turning to `CCCCC/C=C\C[C@@H]1O[C@H]1C(O)/C=C\C/C=C\CCCC(=O)O` (stereo not given in full), the survival is 86.8.
For the molecule `CCCCC[C@H](O)/C=C/[C@@H]1[C@@H](CC(=O)CCC(=O)O)[C@@H](O)C[C@H]1O`, the survival is 104.
On to `CCCCCCCC[C@@H](O)/C=C/C=C/C=C\[C@@H](O)CCCC(=O)O`, for which the survival was 96.4.
For `CO[C@@H]1[C@H](OC(N)=O)C(O)[C@H](Oc2ccc3c(O)c(NC(=O)c4ccc(O)c(CC=C(C)C)c4)c(=O)oc3c2C)OC1(C)C` (stereo not given in full), the survival was 8.33.
For `C[C@@H](O)CCC[C@H](O)/C=C/[C@@H]1[C@@H](C/C=C\CCCC(=O)O)[C@@H](O)C[C@H]1O` the value was 102; for `CCCCCCCC/C=C\C/C=C\C=C\C(O)CCCC(=O)O` (stereo not given), 116.
For `NCCCC(N)CC(=O)NC1CNC(=O)C(C2CC(O)N=C(N)N2)NC(=O)/C(=C/NC(N)=O)NC(=O)C(CO)NC(=O)C(CO)NC1=O` (stereo not drawn) (ξβ3hOrn-[Dap]SS[ΔAla(Z-3-ureido)][X2]; lactam 1-C; configuration not given here), the survival is 10.8.
On to `CCCCC/C=C\C\C=C/C=C/C=C/[C@@H](SCC(N)C(=O)O)[C@@H](O)CCCC(=O)O` (stereo not given in full), for which the survival is 107.
For `CCCCC[C@H](O)/C=C/C=C\CCCCCCCCCC(=O)O`, the survival is 73.3.
As for `CCCCC/C=C\C[C@@H](O)/C=C/C=C/C=C/[C@@H](O)CCCC(=O)O`, the survival was 77.1.
As to `CCCCCCCCCCCCC/C=C/[C@@H](O)[C@@H](N)COP(=O)(O)O`, the survival was 87.9.
With `CCCCC/C=C\C[C@@H]1O[C@H]1/C=C/C(O)C/C=C\CCCC(=O)O` (stereo not given in full), the survival is 93.9.
Take `Cn1cnc2nc(NCCO)nc(NCc3ccccc3)c21`: the survival was 111.
As to `CCCCCC#CC[C@@H](O)/C=C/C=C/C=C\[C@@H](O)CCCC(=O)O`, the survival was 71.7.
On to `CCCCCC(O)/C=C/C=C\CCCCCCCC(=O)O` (stereo not given), for which the survival is 49.5.
For `O=P(O)(O)C(O)c1ccc2ccccc2c1` (stereo not given), the survival is 93.4.
Regarding `C[C@@H](O)CCC[C@H](O)/C=C/[C@H]1[C@H](O)CC(=O)[C@@H]1C/C=C\CCCC(=O)O`, the survival was 111.
The result for `CCCCC/C=C\C/C=C\C/C=C\C=C\C1CCCC(=O)O1` (stereo not given) reads 76.9; that for `CCCCC/C=C\C/C=C\C/C=C\C=C\C(O)CCCC(=O)O` (stereo not given), 122; that for `CC1O[C@@H](O[C@@H]2C(CO)O[C@@H](OCC3O[C@@H](OC(=O)C45CC[C@@H](C)[C@H](C)[C@H]4C4=CC[C@@H]6[C@@]7(C)C[C@@H](O)[C@H](O)[C@@](C)(CO)C7CC[C@@]6(C)[C@]4(C)CC5)C(O)[C@H](O)[C@@H]3O)C(O)[C@@H]2O)C(O)[C@@H](O)[C@H]1O` (stereo not given in full), 9.83.
For the molecule `O=C(O)c1cc(NCc2cc(O)ccc2O)ccc1O`, the survival was 90.2.
On to `CCCCC/C=C\C/C=C\C/C=C\CCCCCCC(=O)O[C@H](COCCCCCCCCCCCCCCCC)COP(=O)([O-])OCC[N+](C)(C)C`, for which the survival is 71.5.
As for `CCCCC/C=C\C\C=C/C=C/C=C/[C@@H](O)[C@@H](O)CCCC(=O)O`, the survival is 116.
On to `NC(=O)c1ccc[n+]([C@H]2O[C@@H](COP(=O)([O-])OP(=O)(O)OC[C@H]3O[C@@H](n4cnc5c(N)ncnc54)C(O)[C@H]3O)C(O)[C@H]2O)c1` (stereo not given in full), for which the survival was 4.5.
`CCCCC/C=C\C[C@H](O)/C=C/C=C/C=C/[C@@H](O)CCCC(=O)O`: the survival is 96.2.
For `CCCCCCCN[C@H]1CCC[C@@H]1CCCCCCC(=O)O`, the survival was 114.
